Laboratory results reported in PubChem BioAssay AID488890 (Southern Research Specialized Biocontainment Screening …, 2010).
About 1,300 (0.41%) of roughly 320,000 compounds were called active. About 3% were inconclusive and are not listed. No rule for the calls is given here. These entries were drawn from the full list. Results with a measured potency or affinity are listed apart.

Assay: growth inhibition of non-replicating M. tuberculosis (AID 488890);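 also: plate controls were DMSO cells for no effect and high antibiotic wells for full effect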
Settings: Mycobacterium tuberculosis non-replicating, at 25 µM, stronger effect = higher value

Going from `Cc1cc(C(=O)N/N=C2\CCCc3ccccc32)c(C)o1` to `CCc1nnc(NC(=O)c2c(-c3ccccc3)noc2C)s1`, the inhibition rises from 8.07% to 13.3%.

First: CC(C)c1ccc2[nH]c3c(c2c1)[C@@H]1CCN2C(=O)CCC[C@H](C3)[C@H]12
Second: COc1cc(C2N(c3ccc(Cl)cc3)C(=O)C3CCCN32)cc(OC)c1OC (stereo not given)
The inhibition of the first is higher: 18.1% for the first, -23.2% for the second.

Compared with `Cc1c(NS(=O)(=O)c2ccc(N=NN(C)C)cc2)c(=O)n(-c2ccccc2)n1C`, `O=C(Nc1ccc(S(=O)(=O)Nc2ncccn2)cc1)C1=NN(c2ccccc2)C(=O)CC1` is higher in inhibition: -13.3% for the first, 36.2% for the second.

Going from `COc1ccc2sc(-c3ccccc3OC)c(-c3ccc4c(c3)OCCO4)c2c1` to `COc1ccccc1-c1nnc(Nc2nc3c(OC)cccc3s2)o1`, the inhibition rises from 17.4% to 19%.

First: O=C1NC(=O)/C(=C/c2ccco2)N1
Second: Cn1c(O)c(/C=C2/C=CC=N2)c(=O)[nH]c1=O
The inhibition of the first is lower: -3.62% for the first, 75.9% for the second.

Going from `CSc1c2c(nc3ncnn13)CCC2` to `COCc1cc(C)nc2sc(C(=O)N3CCCC3)c(N)c12`, the inhibition rises from -27.5% to 3.21%.

Compared with `Cc1ccc(C2=NN(C(=O)c3ccco3)C(O)(C(F)(F)F)C2)cc1` (stereo not given), `O=C(c1ccco1)N1N=C(c2ccc(Br)cc2)CC1(O)C(F)(F)F` (stereo not given) is lower in inhibition: 71.2% for the first, 29.3% for the second.

Going from `Cc1ccc(C(=O)N2N=C(c3ccccc3)CC2(O)C(F)(F)F)o1` (stereo not given) to `CC(C)CC1=NN(C(=O)c2ccncc2)C(O)(C(F)(F)F)C1` (stereo not given), the inhibition falls from 58.8% to 47.5%.

Compared with `CCOC(=O)/C(=N\Nc1ccccc1Cl)N1CCN(c2ccccc2OC)CC1`, `O=C(CCc1ccccc1)N1CCN(c2ccc(F)cc2)CC1` is higher in inhibition: 19% for the first, 73.8% for the second.

First: c1ccc(-n2cnc3cc(NCc4cccs4)ccc32)cc1
Second: Nc1nc(NCc2c(F)cccc2Cl)nn1-c1ccccc1
The inhibition of the first is higher: 28.9% for the first, 2.25% for the second.

Compared with `Cc1ccc(C(=O)O)c(C(=O)Nc2nc3ccccc3s2)c1`, `COc1ccc2nc(NC(=O)c3ccccc3-c3ccccc3C(=O)O)sc2c1` is higher in inhibition: 11.2% for the first, 76.6% for the second.

Going from `O=C(COC(=O)c1ccccc1C(=O)c1ccccc1)NCc1ccc(F)cc1` to `O=C(NCCC(=O)N(CCc1ccccc1)Cc1ccccc1)c1ccc(Br)cc1`, the inhibition falls from 31.8% to 22.1%.

First: O=C(CCC(=O)N1CCN(c2ccccc2F)CC1)N1CCN(c2ccccc2)CC1
Second: O=C(NCCN1CCN(c2ccccc2)CC1)C1CCN(S(=O)(=O)c2cccc3nonc23)CC1
The inhibition of the first is higher: 45% for the first, 18.8% for the second.

Going from `COC(=O)c1ccccc1NC(=O)CN1C(=O)CSC1=O` to `COc1ccccc1NC(=O)CC1SC(=N)N(c2ccccc2)C1=O` (stereo not given), the inhibition falls from -0.76% to -5.17%.

Going from `CC(C)(C)NCC(O)CON=C1c2ccccc2-c2ccccc21` (stereo not given) to `COCCNCC(O)CON=C1c2ccccc2-c2ccccc21` (stereo not given), the inhibition falls from 65.3% to 54.3%.

Going from `COc1ccc(-c2csc3ncnc(N4CCN(c5cccc(C)c5C)CC4)c23)cc1` to `COc1ccc(Cc2nnc(NC(=O)c3c(-c4ccccc4)noc3C)s2)cc1`, the inhibition falls from 11.9% to 4.39%.

First: O=C(NCCN1CCOCC1)C1CCN(S(=O)(=O)N2CCCCC2)CC1
Second: CCCNc1nc2nc3ccccn3c(=O)c2cc1C(=O)NCCN1CCOCC1
The inhibition of the first is higher: -2.95% for the first, -18.1% for the second.

Going from `CCOC(=O)N1CCN(S(=O)(=O)c2ccc(C(=O)N(CCCN(C)C)c3nc4ccc(OC)cc4s3)cc2)CC1` to `COc1ccc(OC(=O)c2ccc(OC)c(S(=O)(=O)N3CCOCC3)c2)cc1`, the inhibition rises from 3.45% to 21.9%.

First: COc1ccc(OC)c(N/C(C)=C/C(=O)c2ccncc2)c1
Second: COc1ccc(CCN(C)Cc2ccncc2)cc1OC
The inhibition of the first is lower: 0% for the first, 1.96% for the second.

Going from `C/C(=C\C(=O)c1ccccc1)Nc1ccc(O)cc1` to `COc1ccc(NC(=O)Nc2c(O)ccc3ccccc23)cc1`, the inhibition falls from 29.4% to 17.9%.

Going from `COc1ccc(C(=O)c2c3ccc(OC)cc3[n+]([O-])n2Cc2ccc(C(N)=O)cc2)cc1` to `COc1ccc(C(=O)Nc2ccc(O)c3ccccc23)cc1`, the inhibition rises from 17.1% to 75.7%.

Compared with `COc1ccc(-c2nnc(SCC(=O)N(C)C3CCS(=O)(=O)C3)n2C(C)C)cc1` (stereo not given), `COc1ccc(C(=O)C[n+]2ccc3c(c2)nc(-c2ccccc2)n3C)cc1` is higher in inhibition: -12.8% for the first, 65.3% for the second.

Going from `CC1=N/C(=C/c2cccnc2)C(=O)O1` to `Cc1ccc(S(=O)(=O)NCc2cccnc2)cc1C`, the inhibition rises from -16.7% to 3.38%.

Compared with `Cc1ccc(C2=N/C(=C\N3CCCCC3)C(=O)O2)cc1`, `Cc1ccc(-c2noc(=O)n2CC(=O)Nc2ccc(S(=O)(=O)NC3CC3)cc2)cc1` is lower in inhibition: 21.3% for the first, 11.5% for the second.

Going from `COc1cc(C(C[N+](=O)[O-])c2c(N)n(C)c(=O)n(C)c2=O)ccc1O` (stereo not given) to `COc1ccccc1C(c1c(N)n(C)c(=O)n(C)c1=O)C(C)[N+](=O)[O-]` (stereo not given), the inhibition rises from 23.3% to 53%.

Going from `O=C(Nc1cccc2cccnc12)c1ccc2c(c1)OCCO2` to `O=C(Nc1ncccc1O)c1ccc2c(c1)OCCO2`, the inhibition falls from 16.4% to -9.11%.

Compared with `O=C(Nc1cccc2cccnc12)c1cccc([N+](=O)[O-])c1`, `O=[N+]([O-])c1ccc(Oc2cccc3cccnc23)c([N+](=O)[O-])c1` is higher in inhibition: 14.7% for the first, 72% for the second.

Compared with `COc1ccccc1OC(=O)c1ccc(C)c(S(=O)(=O)N2CCOCC2)c1`, `Cc1ccc(S(=O)(=O)N2CCC(C(=O)OCC(=O)NCCc3ccccc3)CC2)cc1C` is higher in inhibition: 16.8% for the first, 27.8% for the second.

Going from `Cn1c(SCc2nc3ccccc3[nH]2)nnc1-c1cnccn1` to `Cc1cccc(CN2CCc3c([nH]c4ccccc34)C2C(C)(C)C)n1` (stereo not given), the inhibition rises from 11% to 14.5%.

Going from `COc1ccc(CCNC(=O)C2CCN(C(=O)c3ccc(Br)cc3)CC2)cc1OC` to `COc1ccc(Cl)cc1NC(=O)CN(C)C(=O)c1ccc(-n2cncn2)cc1`, the inhibition rises from -3.89% to 0.55%.

Compared with `CCOC(=O)Cn1c(=O)oc2ccc(C)cc21`, `CCOC(=O)c1ccc(NC(=O)CCc2ccc(C)o2)cc1` is higher in inhibition: 16.3% for the first, 79.2% for the second.

First: CCn1cc(/C=N/NC(=O)c2ccc3c(c2)OCO3)c(C)n1
Second: Cc1ccc2cc(/C=N/NC(=O)CN3CCOCC3)c(Cl)nc2c1
The inhibition of the first is lower: -8.38% for the first, 6.43% for the second.

Compared with `CCN(CC)C(=O)c1sc2nc(Cc3ccccc3)[nH]c(=O)c2c1C`, `Cc1noc(C)c1COC(=O)CCc1nc2ccccc2c(=O)[nH]1` is lower in inhibition: 11% for the first, -4.31% for the second.

Going from `O=C(N/N=C/c1ccc(N2CCOCC2)cc1)C1CC1` to `Fc1ccc2nc(C(F)(F)F)cc(N3CCOCC3)c2c1`, the inhibition falls from 3.95% to -5.99%.

Compared with `COC1CCCN(Cc2c(C(=O)N3CCN(C4CCCCC4)CC3)nc3ccccn23)C1` (stereo not given), `O=C(C1=C[C@H](c2ccc(C(F)(F)F)cc2)C[C@H](OCc2ccc(CO)cc2)O1)N1CCCCCCC1` is higher in inhibition: 6.53% for the first, 23% for the second.

Compared with `OC(CNCC1CCCO1)Cn1c2ccccc2c2ccccc21` (stereo not given), `OC(CNCC1CCCO1)COc1ccc(OCC(O)CNCC2CCCO2)cc1` (stereo not given) is lower in inhibition: 25.3% for the first, 10.8% for the second.

Compared with `Cc1ccc(O)c(CNc2nccs2)c1`, `COC(=O)c1sccc1-c1ccc(C(=O)Nc2cccnc2)o1` is lower in inhibition: -1.47% for the first, -4.8% for the second.

Going from `O=C(CCNS(=O)(=O)c1ccc(OC(F)(F)F)cc1)N1CCN(C/C=C/c2ccccc2)CC1` to `O=C(CN1CCN(c2ccc(Cl)cc2)CC1)Nc1cccc(F)c1`, the inhibition rises from 47.4% to 69%.

Going from `O=C1CNC(=S)N1CCCn1ccnc1` to `CCCCn1c(O)c(C=NCCCn2ccnc2)c(=O)[nH]c1=O`, the inhibition rises from 2.92% to 5.46%.

Compared with `Cc1ccc(CCC(=O)Nc2ccc(C#N)cc2)o1`, `CC(=O)Nc1ccc(NC(=O)CCc2ccc(C)o2)cc1` is lower in inhibition: 50.3% for the first, 16.7% for the second.

Compared with `Cc1ccc(CCC(=O)Nc2ccc(CC(=O)O)cc2)o1`, `CC(=O)NC(=O)c1ccc(-c2ccc(Cl)cc2)o1` is higher in inhibition: 9.94% for the first, 57.6% for the second.

First: O=C(N/N=C\c1ccncc1)c1ccccc1O
Second: O=C(N/N=C/c1ccc(OCc2ccccc2)cc1)c1ccco1
The inhibition of the first is higher: 19.9% for the first, 6.81% for the second.

Compared with `O=C(Nc1c(F)cc(F)cc1Br)c1cc(-c2ccc(O)cc2)on1`, `COc1ccc(-c2cc(C(=O)Nc3c(F)cc(F)cc3Br)no2)cc1` is lower in inhibition: 79.2% for the first, 79.1% for the second.

Compared with `CN(/N=C/C=C/c1ccccc1)C1=NS(=O)(=O)c2ccccc21`, `O=S1(=O)N=C(N/N=C/c2ccccn2)c2ccccc21` is higher in inhibition: -1.47% for the first, 10.2% for the second.

Going from `Cc1cc(S(=O)(=O)NCCC2=CCCCC2)ccc1Br` to `CCOC(=O)C1CCN(S(=O)(=O)c2ccc(C)c(C)c2)CC1`, the inhibition falls from 34.3% to -7.38%.

First: O=C(NC(=S)NCC1CCCO1)c1ccc(Br)o1 (stereo not given)
Second: CN(CC(=O)Nc1cccc(F)c1)C(=O)c1ccc(OCC2CCCO2)cc1 (stereo not given)
The inhibition of the first is lower: -17.8% for the first, -4.27% for the second.

First: NS(=O)(=O)c1ccc(NC(=O)Cn2nc(C(=O)O)c3ccccc3c2=O)cc1
Second: O=C(NNC(=O)c1ccccc1O)c1ccc(-c2ccc([N+](=O)[O-])cc2)o1
The inhibition of the first is higher: 2.92% for the first, -16.6% for the second.

First: CC1(C)CC(=O)C(Sc2ccccc2C(=O)O)=C(O)C1
Second: CCCCn1c(O)c(/C=C2\C=Nc3ccccc32)c(=O)[nH]c1=O
The inhibition of the first is lower: -8.16% for the first, 59% for the second.

Going from `CCC(CC)c1nnc(NC(=O)c2cc(-c3ccccc3)nc3ccccc23)s1` to `CCC(CC)c1nnc(NC(=O)c2ccco2)s1`, the inhibition falls from 18.4% to 14.7%.

Compared with `CCCCn1c(O)c(/C=N/NC(=O)c2ccncc2)c(=O)[nH]c1=O`, `O=c1[nH]c(=O)n(Cc2ccccc2Cl)c(O)c1C=Nc1ccc(F)cc1` is lower in inhibition: 53.7% for the first, -1.58% for the second.

First: O=c1[nH]c(=O)n(Cc2ccccc2)c(O)c1/C=C1\C=Nc2ccccc21
Second: O=C1Cc2ccccc2C(=O)N1Cc1ccccc1
The inhibition of the first is higher: 66.3% for the first, -3.14% for the second.

Compared with `O=C(Nc1cccc(-n2cnnn2)c1)c1ccncc1`, `CCOC(=O)c1cccc(NC(=O)c2cccnc2)c1` is lower in inhibition: 0.55% for the first, -4.27% for the second.

Going from `Cc1[nH]c2ccc(F)cc2c1CCN(Cc1ccncc1)C(=S)Nc1cccc(F)c1` to `O=C(Nc1cccnc1)c1ccc(-c2cc(Cl)ccc2Cl)o1`, the inhibition falls from 16.2% to -8.82%.

Going from `COc1ccc(/C=N/NC(=O)NC23CC4CC(CC(C4)C2)C3)c(OC)c1` to `COc1ccc(-c2nnc(Nc3nc4c(OC)cccc4s3)o2)c(OC)c1`, the inhibition rises from 27.6% to 60.8%.

Compared with `O=C(NC1CCCCCC1)c1ccc(CS(=O)(=O)Cc2ccc(F)cc2)o1`, `O=C(Nc1cccnc1)c1cc(-c2ccc(Cl)cc2)on1` is higher in inhibition: 1.29% for the first, 71% for the second.

First: CCCSc1nnc(Cn2c(=O)sc3ccccc32)n1-c1ccccc1
Second: Nc1c(-c2ccccc2)cnn1-c1ccccc1
The inhibition of the first is higher: 7.2% for the first, -6.23% for the second.

Compared with `COc1cccc2sc(NN)nc12`, `COc1cccc2sc(Nc3nc(-c4ccncc4)cs3)nc12` is higher in inhibition: -6.89% for the first, 31.8% for the second.

`Cc1cc(C)nc(NC(=O)c2ccc(Br)s2)n1` showed an inhibition of 55.2%.
